Bioassay records (PubChem BioAssay)
The list is not random: actives were taken first. Their share in the collection is about 4.3%.
SMARCA2 activ – SMARCA2 (BRM) function activators, primary screen, cell-based, luminescence, high throughput; MG213 cells, MMTV-luciferase reporter, dexamethasone, overnight; activation, % at 9.1 µM; 370,000 tested, 1% active; in the data active means activation above about 7.8%;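 further: 0% = vehicle wells and 100% = reference activator wells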
MITF TRPM1 HTS – activators of MITF-driven TRPM1 promoter reporter, primary screen, cell-based, SK-MEL-5, luciferase, single point; SK-MEL-5 TRPM1-promoter luciferase, 24 h; % of positive control, neutral wells = 0; 300,000 tested, 0.75% active; activation, % at 12.5 µM; AID 588334, 2011;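 active means mean activation of at least 80% with every replicate also reaching 80%; inconclusive means mean reaches 80% but some replicate falls short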;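 further: 0% = neutral control wells and 100% = parthenolide positive control wells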
HSF-1 act – HSF-1 activators, primary screen, NIH3T3-HGL cells, MG132 stress, luminescence, single point; AID 504408, 2011; activation, % at 9 µM; 300,000 tested, 1.7% active; NIH3T3-HGL HSF-1 luciferase reporter, 8 h; 100% = twice DMSO control signal;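 active means mean replicate activation of at least 50% with a set share of replicates each reaching 50%; inconclusive means only one of those two conditions met; inactive means mean below 50% and too few replicates reaching it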;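 further: 0% = median of the neutral control wells and 100% = twice that signal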
HSF1 inhib – HSF1 inhibitors in luciferase reporter cells, primary screen, cell-based, NIH3T3, luminescence. NIH3T3-HGL HSE-luciferase, MG132-induced, luminescence 8 h; hits give low values. activity change, negative = inhibition, % at 7.5 µM (by protocol). 300,000 tested, 0.77% active;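 active means more than half of replicate wells show activity change below -50%, luminescence cut by over half; inconclusive means some wells, but at most half, below -50%; inactive means no replicate well below -50%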;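 further: luciferase reports HSF-1 transcriptional activity via heat shock element; 0% = median of DMSO wells and -100% = zero luminescence signal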
esBAF inh – Bmi1 luciferase reporter increase in mESCs, primary screen, esBAF inhibitor project, mouse ES cells, Bmi1 luciferase knock-in, single point | 24 h; 100% = twice the neutral-well signal | reporter increase, % at 12.5 µM | 350,000 tested, 2% active; in the data active means activation above about 40%; inconclusive means no clear call, values can overlap the other calls;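 further: 0% = median of the plate's neutral control wells and 100% = double that signal; a rise in the Bmi1 reporter signal indicates esBAF inhibition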
Wnt bcat act – Wnt/beta-catenin pathway activators, primary screen, cell-based, plate reader, single point; Wnt/beta-catenin reporter cell assay, activator; 300,000 tested, 1.2% active; activation, % at 9.35 µM; AID 743398, 2014; in the data active means activation above about 30%, passing the limit was not always enough; inconclusive means no clear call, values can overlap the other calls;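 further: 0% = neutral control wells and 100% = positive control wells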
The depositor's hits bear a star; ? = inconclusive; . = no result given.

SMILES	SMARCA2 activ	MITF TRPM1 HTS	HSF-1 act	HSF1 inhib	esBAF inh	Wnt bcat act
O=C(N[C@@H]1CC[C@H](CCNC(=O)C2CCOCC2)O[C@H]1CO)c1ccccn1	.	.	.	.	1	.
Cc1ccc(/C=C/C(=O)N2CCCC(C)C2)cc1 (centres undefined)	0	88*	65*	24	.	-2
CC(=O)CSc1ccc(-c2nc3ccccc3[nH]2)cn1	5	3	35	13	-19	0
C[C@@H]1CN([C@@H](C)CO)C(=O)c2cccc(NS(=O)(=O)c3ccccc3)c2O[C@@H]1CN(C)CC1CCCCC1	.	.	.	.	-6	.
c1ccc(-n2ncc3c(NCCCN4CCOCC4)ncnc32)cc1	6	.	39	13	29	.
Cc1ccc2c(c1)c1nc3ccccc3nc1n2C	2	.	-5	-2	39	5
C[C@@H]1CN([C@@H](C)CO)C(=O)c2cccc(NC(=O)c3nc4ccccc4s3)c2O[C@@H]1CN(C)C(=O)NC1CCCCC1	.	.	.	.	2	.
C/C(=N\NC(=O)c1cccnc1)c1ccc(Br)cc1	-2	.	31	2	9	1
NCC[C@H]1CC[C@H](NC(=O)Nc2ccc(F)cc2)[C@H](CO)O1	.	.	.	.	1	.
c1ccc(N=NC2=NN(c3ccccc3)CS2)cc1	1	.	.	.	.	54*
COc1cc(NC(C)=O)ccc1NC(=O)c1cc2ccccc2o1	2	39	13	-3	55*	3
COc1ccccc1CNC(=O)COc1ccccc1C(=O)c1cnn(-c2ccccc2)c1	2	89*	.	.	75*	58*
CN1C(=O)c2cc(NS(=O)(=O)c3ccc(F)cc3)ccc2OC[C@H]2O[C@@H](CC(=O)Nc3cccc4ccccc34)CC[C@@H]21	.	.	.	.	8	.
COC(=O)c1cc(=O)n(Cc2cccs2)c(=Nc2ccc(F)cc2)s1	-2	.	52*	45	-3	-2
O=C(NC1CCCCCCC1)NC1CCCCC1	2	91*	22	2	.	58*
C[C@@H]1CCCCO[C@H](CN(C)C(=O)Nc2ccc(F)cc2)[C@H](C)CN([C@H](C)CO)C(=O)c2cc(NC(=O)Cc3ccccc3)ccc2O1	.	.	.	.	2	.
O=C(CCl)Nc1ccc(N=Nc2ccccc2)cc1	7	0	68*	56	-11	22
CC(=O)c1ccc(Nc2nc(C)cc(C)n2)cc1	7	66	32	2	50*	22
CN(CC(=O)Nc1ccc(Cl)cc1)C(=O)c1ccc(S(=O)(=O)Nc2ccccc2)cc1	-4	-13	-4	-2	-1	-3
CO[C@@H]1CN(C)C(=O)c2cc(NC(C)=O)ccc2OC[C@H](C)N(C(=O)c2ccccc2F)C[C@@H]1C	.	.	.	.	-5	.
C/C=C/c1cnc2c(c1)C(=O)N([C@@H](C)CO)C[C@H](C)[C@@H](CN(C)C(=O)c1ccc3c(c1)OCO3)O2	.	.	.	.	0	.
CCc1ccc(NC(=O)C(=S)NC2CCCCC2)cc1	4	119*	33	4	30	-4
N#Cc1nc(-c2cccc3ccccc23)oc1N1CCCCC1	0	78	26	20	6	.
Cc1ccc(NC(=O)NC(=O)CN2CCN(c3ccc(O)cc3)CC2)c(C)c1	-5	-7	-73	-66*	7	-4
Cc1ccc(NC(=S)c2ccncc2)cc1	-4	2	27	4	21	1
SMILES	SMARCA2 activ	MITF TRPM1 HTS	HSF-1 act	HSF1 inhib	esBAF inh	Wnt bcat act
C[C@@H]1CCCCO[C@@H](CN(C)C(=O)Nc2ccccc2)[C@H](C)CN([C@H](C)CO)C(=O)c2cc(N(C)C)ccc2O1	.	.	.	.	-4	.
Brc1ccc(-c2csc(-c3c[nH]c4ccccc34)n2)cc1	5	20	24	9	67*	-2
CCC(=O)N1[C@@H]2c3ccc(C4=CCCC4)c(=O)n3C[C@@H]2[C@@H](CO)[C@@H]1C(=O)NC1CCC1	.	.	.	.	-5	.
CS(=O)(=O)Nc1ccc2c(c1)[C@@H]1C[C@@H](CC(=O)NC3CCCC3)O[C@@H](CO)[C@@H]1O2	.	.	.	.	-1	.
Cc1ccc(NC(=O)CN2C(=O)NC3(CCc4ccccc43)C2=O)cc1S(=O)(=O)N1CCCCC1 (centres undefined)	3	7	29	15	3	-4
COc1ccc(-n2c(SCc3ccc([N+](=O)[O-])cc3)nnc2-c2ccc(C)cc2)cc1	-2	8	57*	26	.	-2
C=CCOc1ccc(C(c2c(C)n(C)n(-c3ccccc3)c2=O)c2c(C)n(C)n(-c3ccccc3)c2=O)cc1	-1	2	-87	-85*	4	0
